Source: PubChem BioAssay (EPA / NIEHS)
Results filed as inconclusive are left out. Active and inactive are the calls of the source. The calls were made as follows, unless noted: active = hit-call score of the fitted dose curve at least 0.9, where 1 is the maximum; inactive = score below 0.9.

Experiments:
[1] = target: Estrogen-related receptor gamma (Homo sapiens) (UniProt P62508); assay: ATG_ERRg_TRANS: Attagene TRANS-FACTORIAL HepG2 Assay for human Estrogen-Related Receptor gamma (ERRg) (AID 2282977; active = hit-call score of the fitted dose curve at least 0.9, where 1 is the maximum;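 also: hits increase reporter signal over DMSO so potencies reflect activators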); details: HepG2 Attagene TRANS reporter, ERRg transactivation
Sequence of Estrogen-related receptor gamma (Homo sapiens) (P62508 whole entry, looked up, the tested form may be a part): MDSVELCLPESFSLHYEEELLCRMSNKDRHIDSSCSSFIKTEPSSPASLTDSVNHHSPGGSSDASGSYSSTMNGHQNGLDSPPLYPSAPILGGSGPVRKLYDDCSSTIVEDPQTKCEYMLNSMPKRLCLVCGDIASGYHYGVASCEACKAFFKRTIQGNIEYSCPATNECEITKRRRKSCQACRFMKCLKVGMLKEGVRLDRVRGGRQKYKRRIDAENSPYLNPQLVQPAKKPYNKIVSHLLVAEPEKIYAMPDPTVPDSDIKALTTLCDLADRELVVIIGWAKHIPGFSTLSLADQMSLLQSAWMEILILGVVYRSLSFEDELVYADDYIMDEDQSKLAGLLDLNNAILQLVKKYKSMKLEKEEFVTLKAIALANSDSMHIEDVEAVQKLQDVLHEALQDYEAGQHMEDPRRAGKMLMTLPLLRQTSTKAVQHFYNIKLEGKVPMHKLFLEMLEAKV
Outline: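 Transfect HepG2 with multiple GAL4-UAS reporter transcription units; dose chemicals 24 h; isolate RNA, reverse-transcribe with oligo(dT), PCR-amplify, label with 6-FAM, digest with HpaI; size fragments by capillary electrophoresis. DMSO serves as negative control.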

[2] = target: Oxysterols receptor LXR-beta (Homo sapiens) (UniProt P55055); assay: ATG_LXRb_TRANS: Attagene TRANS-FACTORIAL HepG2 Assay for human Liver X Receptor beta (LXRb) (AID 2282981; active = hit-call score of the fitted dose curve at least 0.9, where 1 is the maximum); details: HepG2 Attagene TRANS GAL4-LXRb reporter, mRNA
Sequence of Oxysterols receptor LXR-beta (Homo sapiens) (P55055 whole entry, looked up, the tested form may be a part): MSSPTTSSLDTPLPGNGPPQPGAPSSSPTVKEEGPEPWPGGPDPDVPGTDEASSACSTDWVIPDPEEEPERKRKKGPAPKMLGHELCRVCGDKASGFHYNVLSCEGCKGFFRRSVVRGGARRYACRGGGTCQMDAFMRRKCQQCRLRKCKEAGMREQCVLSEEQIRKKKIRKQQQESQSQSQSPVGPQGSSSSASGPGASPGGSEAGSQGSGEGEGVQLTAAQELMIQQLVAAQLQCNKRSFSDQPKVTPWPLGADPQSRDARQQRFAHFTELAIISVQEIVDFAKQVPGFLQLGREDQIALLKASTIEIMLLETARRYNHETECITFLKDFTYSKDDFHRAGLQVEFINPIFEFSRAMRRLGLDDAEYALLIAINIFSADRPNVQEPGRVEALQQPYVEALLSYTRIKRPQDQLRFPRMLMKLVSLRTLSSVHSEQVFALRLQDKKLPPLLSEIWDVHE
Outline: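 HepG2 cells transiently transfected with GAL4-UAS reporter units for chimeric NR-Gal4 proteins, dosed for 24 h. Reporter transcripts measured by RT-PCR and capillary electrophoresis; gain-of-signal fitting relative to DMSO.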

[3] = ATG_M_06_TRANS: Attagene TRANS-FACTORIAL HepG2 Assay for M06 Transcription Factor (Internal Marker) (AID 2282983; active = hit-call score of the fitted dose curve at least 0.9, where 1 is the maximum;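 also: reporter transcript level by RT-PCR then capillary electrophoresis fluorescence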); details: HepG2 Attagene TRANS M06 internal marker reporter
Outline: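 Measured by capillary electrophoresis of fluorescently labelled RT-PCR products, this endpoint reflects reporter mRNA in HepG2 cells harbouring exogenous NR-GAL4 reporter constructs after 24 h exposure, with DMSO as baseline.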

[4] = target: Nuclear receptor subfamily 4 group A member 2 (Homo sapiens) (UniProt P43354); assay: ATG_NURR1_TRANS: Attagene TRANS-FACTORIAL HepG2 Assay for human Nuclear Receptor Related Protein 1 (NURR1) (AID 2282985; active = hit-call score of the fitted dose curve at least 0.9, where 1 is the maximum); details: HepG2 Attagene TRANS reporter, mRNA readout
Outline: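 HepG2 cells transiently transfected with NURR1-Gal4 chimera and GAL4-UAS reporter units; after 24 hr compound exposure, reporter mRNA quantified by RT-PCR and capillary electrophoresis; gain of signal fitted against DMSO.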

[5] = ATG_NFI_CIS: Attagene CIS-FACTORIAL HepG2 Assay for human Nuclear Factor I (NFI) (AID 2282989); details: HepG2 cis-regulatory reporter, NFI response element transcription; actives raise or lower the signal
Outline: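 Transfected HepG2 liver cells, exposed 24 h, supplied total RNA for oligo(dT) reverse transcription and reporter-specific PCR. Labelled, HpaI-cut fragments were sized by capillary electrophoresis; DMSO set the baseline for bidirectional fitting.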

[6] = target: Myc proto-oncogene protein (Homo sapiens) (UniProt P01106); assay: ATG_Myc_CIS: Attagene CIS-FACTORIAL HepG2 Assay for human Myelocytomatosis (Myc) Proto-Oncogene Transcription Factor (AID 2282990); details: HepG2, Attagene cis-reporter transcription factor activity; actives raise or lower the signal
Sequence of Myc proto-oncogene protein (Homo sapiens) (P01106 whole entry, looked up, the tested form may be a part): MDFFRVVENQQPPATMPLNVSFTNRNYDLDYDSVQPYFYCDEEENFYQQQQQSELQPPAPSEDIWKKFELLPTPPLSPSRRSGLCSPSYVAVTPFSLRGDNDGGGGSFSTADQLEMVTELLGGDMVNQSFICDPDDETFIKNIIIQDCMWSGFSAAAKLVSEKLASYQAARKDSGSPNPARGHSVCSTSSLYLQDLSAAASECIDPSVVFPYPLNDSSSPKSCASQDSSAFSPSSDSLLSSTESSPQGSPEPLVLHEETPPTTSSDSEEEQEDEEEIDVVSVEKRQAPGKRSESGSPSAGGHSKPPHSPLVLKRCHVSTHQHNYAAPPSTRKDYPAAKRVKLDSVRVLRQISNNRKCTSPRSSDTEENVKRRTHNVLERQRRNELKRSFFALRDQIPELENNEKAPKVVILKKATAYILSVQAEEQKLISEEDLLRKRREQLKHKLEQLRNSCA
Outline: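 Fluorescence intensity of reporter-specific cDNA fragments, separated by capillary electrophoresis, gives the signal. Transfected HepG2 cells carrying cis-promoter reporter constructs are incubated with compound for 24 h; DMSO serves as baseline.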

[7] = ATG_NF_kB_CIS: Attagene CIS-FACTORIAL HepG2 Assay for human Nuclear Factor Kappa B (NF-kB) (AID 2282991); details: HepG2 Attagene cis-factorial NF-kB reporter mRNA; actives raise or lower the signal
Outline: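 After 24 h compound incubation, transfected HepG2 cells yield total RNA; reporter cDNA is PCR-amplified, end-labelled with 6-FAM, HpaI-digested and analysed on a genetic analyser. Endogenous factor activity, DMSO-referenced bidirectional fit.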

[8] = ATG_NRF2_ARE_CIS: Attagene CIS-FACTORIAL HepG2 Assay for human Nuclear Factor Erythroid 2 Related Factor 2 (NFR2) response to Antioxidant Response Elements (ARE) (AID 2282992); details: HepG2 Attagene ARE/NRF2 reporter, transcription factor activity; actives raise or lower the signal;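 as to AC50: reporter mRNA level measured by RT-PCR and capillary electrophoresis fluorescence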
Outline: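 Transient MRTU transfection of HepG2; 24 h compound exposure; TriZol RNA, RT with oligo(dT), PCR, 6-FAM primer extension, HpaI cut, CE. Bidirectional fit vs DMSO.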

[9] = ATG_Oct_MLP_CIS: Attagene CIS-FACTORIAL HepG2 Assay for human Octamer-Binding Transcription Factor (Oct) (AID 2282993); details: HepG2 Attagene cis-factorial Oct reporter, mRNA; actives raise or lower the signal
Outline: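 Using HepG2 cells bearing transfected cis-reporter constructs, mRNA induction was read after 24 h by fluorescent RT-PCR and capillary electrophoresis, with DMSO defining baseline for gain- or loss-of-signal fits.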

[10] = target: Cellular tumor antigen p53 (Homo sapiens) (UniProt P04637); assay: ATG_p53_CIS: Attagene CIS-FACTORIAL HepG2 Assay for human p53 Transcription Factor (AID 2282994); details: HepG2 p53 cis-element reporter, Attagene mRNA; actives raise or lower the signal
Sequence of Cellular tumor antigen p53 (Homo sapiens) (P04637 whole entry, looked up): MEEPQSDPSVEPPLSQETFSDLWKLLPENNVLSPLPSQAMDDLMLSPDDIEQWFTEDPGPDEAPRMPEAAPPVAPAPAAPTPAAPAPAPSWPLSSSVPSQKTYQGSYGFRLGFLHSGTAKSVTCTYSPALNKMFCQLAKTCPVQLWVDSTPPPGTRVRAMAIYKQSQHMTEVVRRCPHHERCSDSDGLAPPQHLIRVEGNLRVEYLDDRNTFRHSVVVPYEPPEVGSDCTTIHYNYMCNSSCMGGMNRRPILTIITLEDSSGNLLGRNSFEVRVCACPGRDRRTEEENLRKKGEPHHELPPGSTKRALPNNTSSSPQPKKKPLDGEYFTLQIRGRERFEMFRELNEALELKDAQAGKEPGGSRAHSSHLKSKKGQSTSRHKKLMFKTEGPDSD
Outline: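 HepG2, transient MRTU transfection (cis promoter elements, endogenous TFs); 24 h dosing; RNA isolation, RT-PCR, 6-FAM primer extension, HpaI digest, CE fluorescence; bidirectional fit vs DMSO.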

[11] = BSK_3C_TissueFactor: BioMAP Diversity Plus: 3C Assay for Tissue Factor Biomarker Activity (AID 2282997); details: BioMAP 3C HUVEC, tissue factor biomarker readout; actives raise or lower the signal
Outline: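 Values derive from bidirectional curve fitting against DMSO of Tissue Factor ELISA signals, taken 24 h after dosing primary human umbilical vein endothelial cells.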

[12] = BSK_3C_uPAR: BioMAP Diversity Plus: 3C Assay for Urokinase-type plasminogen activator receptor (uPAR) Biomarker Activity (AID 2282998); details: BioMAP 3C HUVEC, uPAR biomarker ELISA; actives raise or lower the signal
Outline: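 In this endothelial cell-based assay, human umbilical vein primary cells were treated with chemicals and harvested at 24 h. uPAR was quantified using ELISA, with gains or losses fitted relative to DMSO controls.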

[13] = BSK_3C_VCAM1: BioMAP Diversity Plus: 3C Assay for Vascular cell adhesion molecule 1 (VCAM1) Biomarker Activity (AID 2282999); details: BioMAP 3C HUVEC, VCAM1 ELISA, cytokine-stimulated; actives raise or lower the signal
Outline: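 Human umbilical vein endothelial cells (3C system), biomarker read by ELISA 24 h after dosing; bidirectional fit against DMSO baseline. Cytotoxicity tracked by SRB total-protein staining in parallel cultures at biomarker time.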

[14] = BSK_4H_Eotaxin3: BioMAP Diversity Plus: 4H Assay for Eotaxin 3 Biomarker Activity (AID 2283000); details: primary human endothelial cells (HUVEC); actives raise or lower the signal
Outline: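 Endothelial primary cells (human umbilical vein) exposed to compound for 24 h. ELISA detection of Eotaxin-3.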

[15] = target: Bile acid receptor (Homo sapiens) (UniProt Q96RI1); assay: ATG_FXR_TRANS: Attagene TRANS-FACTORIAL HepG2 Assay for Farnesoid X Receptor (FXR) (AID 2282979; active = hit-call score of the fitted dose curve at least 0.9, where 1 is the maximum;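 also: hits raise reporter mRNA above DMSO so AC50 marks FXR activation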); details: HepG2 Attagene TRANS FXR-GAL4 reporter transcription
Sequence of Bile acid receptor (Homo sapiens) (Q96RI1 whole entry, looked up, the tested form may be a part): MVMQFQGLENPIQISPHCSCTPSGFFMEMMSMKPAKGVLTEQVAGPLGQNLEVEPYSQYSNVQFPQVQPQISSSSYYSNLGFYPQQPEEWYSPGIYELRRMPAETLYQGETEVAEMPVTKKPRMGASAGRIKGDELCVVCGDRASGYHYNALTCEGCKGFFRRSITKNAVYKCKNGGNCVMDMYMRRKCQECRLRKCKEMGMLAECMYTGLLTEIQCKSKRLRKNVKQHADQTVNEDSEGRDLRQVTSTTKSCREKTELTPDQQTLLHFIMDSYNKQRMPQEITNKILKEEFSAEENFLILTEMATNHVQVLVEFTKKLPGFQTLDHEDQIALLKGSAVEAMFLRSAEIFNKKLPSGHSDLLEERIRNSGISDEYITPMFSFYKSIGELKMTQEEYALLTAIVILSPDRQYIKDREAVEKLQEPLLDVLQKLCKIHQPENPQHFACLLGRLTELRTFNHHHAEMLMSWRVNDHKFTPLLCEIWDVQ
Outline: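 Chimeric FXR-GAL4 activity in transiently transfected human HepG2 liver cells is scored as induction of reporter mRNA after 24 h of dosing. Detection uses RT-PCR with fluorescent labelling and capillary electrophoresis, with DMSO serving as baseline.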

[16] = ATG_M_32_TRANS: Attagene TRANS-FACTORIAL HepG2 Assay for M32 Transcription Factor (Internal Marker) (AID 2282984; active = hit-call score of the fitted dose curve at least 0.9, where 1 is the maximum;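 also: transcript level of a background control reporter unit measured by RT-PCR and capillary electrophoresis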); details: HepG2 Attagene TRANS M32 internal marker reporter
Outline: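 HepG2 cells transiently transfected with GAL4-UAS reporter units, dosed for 24 hours. Reporter mRNA quantified by RT-PCR, 6-FAM labelling, HpaI digestion and capillary electrophoresis; internal-marker signal fitted upward relative to DMSO.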

[17] = target: Nuclear respiratory factor 1 (Homo sapiens) (UniProt Q16656); assay: ATG_NRF1_CIS: Attagene CIS-FACTORIAL HepG2 Assay for human Nuclear Respiratory Factor 1 (NRF1) Orphan Gene (AID 2282987); details: HepG2 NRF1 cis-element reporter, Attagene multiplex; actives raise or lower the signal
Sequence of Nuclear respiratory factor 1 (Homo sapiens) (Q16656 whole entry, looked up): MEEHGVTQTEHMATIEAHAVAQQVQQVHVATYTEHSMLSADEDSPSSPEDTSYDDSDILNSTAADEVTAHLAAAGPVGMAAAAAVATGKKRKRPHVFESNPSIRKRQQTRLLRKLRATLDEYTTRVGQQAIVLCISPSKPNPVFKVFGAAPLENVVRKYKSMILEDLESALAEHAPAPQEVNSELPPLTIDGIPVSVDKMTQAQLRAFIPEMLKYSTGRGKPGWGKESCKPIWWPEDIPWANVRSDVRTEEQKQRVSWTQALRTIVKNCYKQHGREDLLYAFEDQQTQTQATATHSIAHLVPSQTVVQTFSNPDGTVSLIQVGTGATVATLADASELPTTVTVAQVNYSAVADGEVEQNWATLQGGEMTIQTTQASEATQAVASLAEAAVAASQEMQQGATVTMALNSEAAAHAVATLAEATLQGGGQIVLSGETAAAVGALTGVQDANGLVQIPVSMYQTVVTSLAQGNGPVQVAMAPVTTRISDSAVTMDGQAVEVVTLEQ
Outline: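 Endogenous factor activity was captured via cis-element-driven reporter transcripts in HepG2 cells. Following 24 h chemical treatment, transcripts were quantified by RT-PCR and capillary electrophoresis.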

[18] = target: Glucocorticoid receptor (Homo sapiens) (UniProt P04150); assay: ATG_GR_TRANS: Attagene TRANS-FACTORIAL HepG2 Assay for human Glucocorticoid Receptor (GR) (AID 2282978; active = hit-call score of the fitted dose curve at least 0.9, where 1 is the maximum;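 also: activators score as hits since higher reporter transcript over DMSO is fitted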); details: HepG2 Attagene TRANS GR reporter, mRNA transcription
Sequence of Glucocorticoid receptor (Homo sapiens) (P04150 whole entry, looked up, the tested form may be a part): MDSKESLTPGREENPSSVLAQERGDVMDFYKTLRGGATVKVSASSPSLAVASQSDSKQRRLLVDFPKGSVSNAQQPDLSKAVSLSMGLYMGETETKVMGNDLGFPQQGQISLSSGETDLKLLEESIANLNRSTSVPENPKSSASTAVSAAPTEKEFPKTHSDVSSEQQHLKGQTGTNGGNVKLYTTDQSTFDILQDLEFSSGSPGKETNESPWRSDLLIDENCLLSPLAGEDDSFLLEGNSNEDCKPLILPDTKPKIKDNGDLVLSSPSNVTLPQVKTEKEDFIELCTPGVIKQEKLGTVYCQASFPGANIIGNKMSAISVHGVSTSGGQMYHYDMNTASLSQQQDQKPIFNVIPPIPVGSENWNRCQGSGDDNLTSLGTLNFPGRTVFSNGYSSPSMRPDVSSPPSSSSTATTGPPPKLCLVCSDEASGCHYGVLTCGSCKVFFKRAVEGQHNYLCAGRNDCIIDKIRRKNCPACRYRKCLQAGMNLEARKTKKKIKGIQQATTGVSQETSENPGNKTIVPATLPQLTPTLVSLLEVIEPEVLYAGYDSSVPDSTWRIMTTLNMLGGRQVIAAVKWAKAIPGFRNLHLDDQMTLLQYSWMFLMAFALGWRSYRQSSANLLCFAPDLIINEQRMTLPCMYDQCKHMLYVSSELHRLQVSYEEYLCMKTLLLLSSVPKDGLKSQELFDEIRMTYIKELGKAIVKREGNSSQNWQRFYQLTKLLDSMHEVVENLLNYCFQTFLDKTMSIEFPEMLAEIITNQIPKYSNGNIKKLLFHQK
Outline: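 HepG2 transient transfection, multiple reporter units, GAL4-UAS under NR-GAL4 chimera control. 24 h treatment. Reporter mRNA by RT-PCR/CE fluorescence, DMSO as negative control.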

[19] = target: Oxysterols receptor LXR-alpha (Homo sapiens) (UniProt Q13133); assay: ATG_LXRa_TRANS: Attagene TRANS-FACTORIAL HepG2 Assay for human Liver X Receptor alpha (LXRa) (AID 2282980; active = hit-call score of the fitted dose curve at least 0.9, where 1 is the maximum); details: HepG2 Attagene TRANS reporter, LXRa transactivation
Sequence of Oxysterols receptor LXR-alpha (Homo sapiens) (Q13133 whole entry, looked up): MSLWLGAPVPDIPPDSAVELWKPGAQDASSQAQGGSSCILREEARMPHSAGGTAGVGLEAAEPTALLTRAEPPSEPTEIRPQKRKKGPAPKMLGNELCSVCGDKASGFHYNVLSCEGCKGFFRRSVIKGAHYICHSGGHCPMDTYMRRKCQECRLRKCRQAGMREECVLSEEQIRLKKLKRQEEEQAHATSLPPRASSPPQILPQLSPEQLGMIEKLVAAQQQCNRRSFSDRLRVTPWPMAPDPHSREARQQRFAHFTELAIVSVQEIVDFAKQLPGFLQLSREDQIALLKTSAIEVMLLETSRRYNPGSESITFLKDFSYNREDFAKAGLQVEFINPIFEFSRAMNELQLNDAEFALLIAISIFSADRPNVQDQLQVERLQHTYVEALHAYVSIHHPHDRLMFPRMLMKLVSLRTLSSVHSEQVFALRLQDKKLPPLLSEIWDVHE
Outline: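 Transient HepG2 transfectants, 24 h dosing, RT-PCR/CE mRNA reporter quantitation; gain-of-signal vs DMSO.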

[20] = target: Transcriptional activator Myb (Homo sapiens) (UniProt P10242); assay: ATG_Myb_CIS: Attagene CIS-FACTORIAL HepG2 Assay for human Myeloblastosis (Myb) Proto-Oncogene Transcription Factor (AID 2282986); details: HepG2 Attagene CIS-FACTORIAL Myb reporter transcription; actives raise or lower the signal
Sequence of Transcriptional activator Myb (Homo sapiens) (P10242 whole entry, looked up): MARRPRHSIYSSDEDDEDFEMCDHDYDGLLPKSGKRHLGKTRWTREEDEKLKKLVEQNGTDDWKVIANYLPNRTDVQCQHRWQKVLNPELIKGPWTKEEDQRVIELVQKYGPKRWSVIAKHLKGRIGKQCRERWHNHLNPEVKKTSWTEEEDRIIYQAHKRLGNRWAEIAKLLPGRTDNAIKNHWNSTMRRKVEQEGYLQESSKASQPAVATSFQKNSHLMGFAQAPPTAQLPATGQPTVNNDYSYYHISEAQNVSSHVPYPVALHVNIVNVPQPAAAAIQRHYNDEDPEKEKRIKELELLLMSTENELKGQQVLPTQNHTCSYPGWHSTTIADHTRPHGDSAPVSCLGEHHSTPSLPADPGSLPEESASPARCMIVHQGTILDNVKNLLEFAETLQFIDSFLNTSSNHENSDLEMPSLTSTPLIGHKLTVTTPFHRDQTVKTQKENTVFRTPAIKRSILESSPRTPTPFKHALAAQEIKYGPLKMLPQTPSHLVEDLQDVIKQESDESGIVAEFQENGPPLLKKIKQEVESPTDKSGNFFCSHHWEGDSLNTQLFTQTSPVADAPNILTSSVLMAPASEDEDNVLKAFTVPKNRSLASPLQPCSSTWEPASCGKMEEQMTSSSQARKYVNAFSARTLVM
Outline: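 Multiplexed cis-reporter system in HepG2: transient transfection, 24 h treatment, mRNA readout by RT-PCR and capillary electrophoresis. Both increases and decreases are scored versus DMSO negative control.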

Measured: AC50

CCCCCC(=O)O
not listed: [15] | [16] | [17] | [18] | [19] | [20]
inactive: all other assays above

CN[C@H]1CC[C@@H](c2ccc(Cl)c(Cl)c2)c2ccc(S(N)(=O)=O)cc21
active: [11] 33.4 µM | [12] 14.3 µM | [13] 30.4 µM | [14] 15.2 µM
not listed: [4] | [18] | [19] | [20]
inactive: all other assays above

COc1cc(-c2nc(NC(=O)c3cc4cc(C)cc(C)c4n3CC(=O)O)sc2CCC2CCCCC2)c(OC)cc1Cl
active: [5] 27 µM | [7] 26.7 µM | [8] 3.45 µM | [9] 5.48 µM | [11] 2.98 µM | [12] 2.92 µM | [13] 4.86 µM | [14] 3.77 µM
not listed: [1] | [6] | [17] | [20]
inactive: all other assays above

NS(=O)(=O)c1cc2c(cc1Cl)NCNS2(=O)=O
not listed: [6] | [7] | [15] | [17] | [20]
inactive: all other assays above

NC(=O)Cn1c(=O)cc(CCN2CCN(c3nccc4sccc34)CC2)c2ccc(F)cc21
active: [8] 54.3 µM
not listed: [2] | [3] | [6] | [17]
inactive: all other assays above

O=C(O)CCCCC(=O)O
not listed: [1] | [3] | [19]
inactive: all other assays above

CCCCCCCCCCCCCCCCCC(=O)O
not listed: [2] | [3] | [4] | [6] | [15] | [16] | [18] | [19]
inactive: all other assays above
